Assay results taken from PubChem BioAssay (NCI).
Several values for one entry are separate records, joined by “and”; a condition that tells them apart may be missing. Equal values may be shown once. About 83,000 compounds went through this panel and 20% of them were active in at least one assay; those are over-represented in the sample as a whole.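 Note: values are percent growth. 100 is the growth of untreated cells, values between 100 and 0 indicate rising inhibition; between -100 and 0 indicates cell death.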 Values without a mark were called inactive. Activity calls are given as the source filed them.

These compounds were tested on SNB-19 CNS (assay: NCI-60 one-dose screen, 48 h (100 = growth as untreated, 0 = no growth, -100 = all killed)). Conditions: 10 µM.
Procedure: Growth inhibition of the SNB-19 human tumor cell line is measured as a screen for anti-cancer activity. Cells are grown in 96 well plates and exposed to the test compound for 48 hours. Compounds are tested at a single concentration, which is 10^-5 M for most compounds. The reported endpoint is percent growth (GI% or GIPRCNT), where numbers from 0 - 100% represent growth inhibition, and numbers from -100% - 0 represent cell death. For example, a value of 40 represents 60% growth inhibition. A value of 0 means no net growth occurred over the course of the experiment. A value of -40 indicates 40% of cells at the beginning of the experiment died by the end of the experiment. A value of -100 means all cells are dead at the end of the experiment.
NCI-60 Human Tumor Cell Lines Screen was performed using the standard one-dose NCI protocol, which is described in more detail at https://dtp.cancer.gov/discovery_development/nci-60/default.htm.
Compounds with GIPRCNT values below 10 were considered active. Activity score was based on GIPRCNT using the following formula: […]
Score is 0 for GIPRCNT values of 100 or above, 50 for GIPRCNT values of 0, and 100 for GIPRCNT values of -100.
`CC(=O)/C=C/c1ccc(N(C)Cc2ccc(C(C)(C)C)cc2)cc1` showed a growth of 110%.

Same assay, conditions: 10 µM unless noted
In the case of `Clc1ccc(/C=N\N2CCCCCC2)cc1`, the growth is reported as 96.4% and 109%. Compound `C=C1CCC2C3(C)COC(c4ccc(NC(C)=O)cc4)OC3CCC2(C)C1C/C=C1/C(=O)OCC1O` (stereo not given) has a growth of 83.6%. `O=C(N=Nc1c(O)[nH]c2ccccc12)Nc1ccccc1Cl` gave a growth of 91.1%. Work on `COc1ccc(-c2nc(Cl)c3c(C)nn(-c4ccc(F)cc4)c3n2)cc1` yielded a growth of 99.7%. In the case of `Nn1c(-c2ccc(Cl)cc2)nc2c(-c3ccc(Cl)cc3)nc3ccc(Cl)cc3c2c1=O`, the growth is reported as 28.2%. In the case of `COc1ccc(C/C(C)=C(/c2ccc(OCCN3CCCC3)cc2)c2ccc(OC(=O)NCc3ccccc3)cc2)cc1`, the growth is reported as 85.6%. Work on `N=c1c2c(-c3ccccc3)c(-c3ccccc3)oc2ncn1NC(=O)c1cccnc1` yielded a growth of 96.4%. Work on `COC1/C=C/OC2(C)Oc3c(C)c(O)c4c(O)c(c(C=NOC(c5ccccc5)c5ccccc5)c(O)c4c3C2=O)NC(=O)/C(C)=C/C=C/C(C)C(O)C(C)C(O)C(C)C(OC(C)=O)C1C` (stereo not given) yielded a growth of 30.8%. `CCOC(=O)N(O)c1ccc(/C=C/c2ccccc2)cc1` was tested, and the growth was 91.2% and 74.5%. `COc1cc(CNC(=O)CCCC/C=C/C(C)C)ccc1O` was tested, and the growth was 90.9% and 104%. Compound `CCCCC1COc2cccc3c2N1C=C/C3=C\C(=O)N(C)c1cccc(Cl)c1` (stereo not given) has a growth of 91.5%. `Cc1ccc(-c2nc(C#N)c(S(=O)(=O)N(C)C)o2)cc1` showed a growth of 98.2%. For `O=C1/C(=C/c2ccccc2[N+](=O)[O-])Cc2ccccc21`, the growth was 93.7% and 74.1%. Work on `Cn1c(=O)c2c(nc(Nc3cc(=O)[nH]c(=O)[nH]3)n2Cc2ccccc2)n(C)c1=O` yielded a growth of 96.9%. `O=C1/C(=C/c2ccc(-c3cccc(C(F)(F)F)c3)o2)SC(=S)N1CCc1ccc(O)cc1` was tested, and the growth was 104%. In the case of `CCNC(=O)Oc1ccc(/C(=C(/C)Cc2ccc(OC)cc2)c2ccc(OCCN(CC)CC)cc2)cc1`, the growth is reported as 74.5%. With `O=C(O)C1C2CCC1C(O)C2` (stereo not given) the growth was 102% and 108%. Work on `Cn1cc(-c2nonc2-c2cn(C)c3ccc(Br)cc23)c2ccccc21` yielded a growth of 27.6%. In the case of `Fc1ccccc1-c1cnn2cc(-c3ccccc3)cnc12`, the growth is reported as 94.1%. `COc1ccc(/C=N\Nc2nc(SCC(C)C)nc(-c3ccc(OC)cc3)c2C#N)cc1` was tested, and the growth was 31%. `O=C(NCc1ccc(Cn2c(=O)sn(-c3ccc(Cl)cc3)c2=O)cc1)OCc1ccc2c(Cl)cc(Cl)c(O)c2n1` showed a growth of 39.1%. In the case of `O=C(O)c1ccccc1Cc1ccc(F)c2ccccc12`, the growth is reported as 101% and 104%. `N#CC1C(=O)c2ccccc2C1c1ccccc1` (stereo not given) was tested, and the growth was 97.1% and 98.5%. With `CC1(Cc2ccccc2)CC2=C(C(=O)O1)C(c1ccccc1)NC(=O)N2` (stereo not given) the growth was 89.4%. For `S=c1nc(CS)[nH]c2ccccc12`, the growth was 92.5%. Compound `Clc1ccc(Nc2nc(Nc3ccc(Cl)cc3)nc(Nc3ccc(-c4cc(-c5cccc(Cl)c5)on4)cc3)n2)cc1` has a growth of 101%. For `Cc1ccc(C(=O)Nc2nc3c(s2)CN(Cc2ccccc2)CC3)cn1`, the growth was 92.3%. Compound `c1ccc(Cc2cccc[n+]2C(c2ccccc2)c2ccccc2)cc1` has a growth of 58.1%. `N#CSc1c[nH]c2ccc(/C=C/C(=O)/C=C(/C=C/c3ccc4[nH]cc(SC#N)c4c3)OB(F)F)cc12` was tested, and the growth was 38.2%. Work on `COc1ccc(Cn2cc(C(=O)Nc3cccnc3Nc3ccccc3)nn2)cc1` yielded a growth of 93.3%. Compound `Cc1ccc(NC(=O)c2sc3nc(C)c(C(=O)c4ccccc4)cc3c2N)cc1` has a growth of 83.3%. In the case of `O=C(NNc1ccccc1)c1ncc[nH]1`, the growth is reported as 96.5%. For `O=S(=O)(O)c1ccc(N=Nc2ccc(N=Nc3cccc4ccccc34)c(S(=O)(=O)O)c2)cc1`, the growth was 110%. `Nc1ncc(-c2ccc3ncnc(N4CCc5ccc(Cl)cc54)c3c2)cc1C(F)(F)F` gave a growth of 32.7%. For `Nc1ccccc1SC(CC(=O)c1ccccc1)c1ccc([N+](=O)[O-])cc1` (stereo not given), the growth was 93.2% and 101%. With `COc1ccc(/C=C(\C#N)c2cc3ccccc3[nH]2)cc1` the growth was 39.7%. `CCN(CC)CCCN1C(=O)c2c(c(C)c3c(oc4cc(OC)ccc43)c2C)C1=O` was tested, and the growth was 99.1%. For `O=C(c1cccc(Br)c1)N1CCN(c2ccnc3cc(Cl)ccc23)CC1`, the growth was 85.1%.

Same assay, conditions: 100 µM
`CC(=O)/C=C/c1ccc(N(C)Cc2ccc(C(C)(C)C)cc2)cc1` was tested, and the growth was -31.2% (active).
